# This is a sample that favours compounds with a hit; in the whole collection about 4.1% have one here.
# TROY signal inh: inhibitors of TROY-dependent NF-kB signaling; Q293 LMP1-TROYcd NF-kB luciferase reporter, 4 h; inhibition, % at 10 µM; actives 0.98% (n = 360,000); AID 1347056;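 active = compounds whose plate-normalised and pattern-corrected inhibition of the luciferase reporter signal at the single screening dose is 50% or more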
# Shn3 3UTR inh: inhibitors of Schnurri-3 3'UTR reporter in osteoblasts. Clone20 osteoblast Shn3 3'UTR firefly luciferase, 24 h. inhibition, % at 12.5 µM. actives 0.52% (n = 360,000). AID 588674;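 active = mean inhibition of at least 75% with every replicate also reaching 75%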;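 also: 0% = median of neutral control wells and 100% = pilot-screen positive control compound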
# TRPM1 prom inh: MITF TRPM1 promoter inhibition in SK-MEL-5 cells; actives 0.83% (n = 330,000); SK-MEL-5 TRPM1 promoter luciferase, 24 h; inhibition, % at 12.5 µM;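 active = mean inhibition across replicates of 60% or more, whatever share of single replicates reaches that level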
# LMP1 NFkB inh: reduces LMP1-driven NF-kappaB luciferase signal. actives 0.69% (n = 350,000). inhibition, % at 12.5 µM. LMP1-induced NF-kappaB luciferase reporter cells, luminescence; in the data active = inhibition above about 41%;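 also: 0% = neutral control wells and 100% = reference inhibitor control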
# TWEAK-Fn14 inh: TWEAK-Fn14 signaling inhibition. TWEAK-stimulated Fn14 reporter cells, luciferase luminescence, 8 h. inhibition, % at 10 µM. actives 2% (n = 360,000); in the data active = inhibition above about 50%
# Peg3 promoter: Peg3 promoter activity inhibition. actives 1.7% (n = 360,000). HeLa PEG-Prom luciferase reporter, luminescence, overnight. inhibition, % at 20 µM;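 active = inhibition of at least 50% at 20 µM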
# Numbers without * were called inactive; · = no result given.
SMILES,TROY signal inh,Shn3 3UTR inh,TRPM1 prom inh,LMP1 NFkB inh,TWEAK-Fn14 inh,Peg3 promoter
C#CCN(C[C@@H]1[C@@H](OC(=O)NCc2ccco2)[C@@H](OC(=O)NCc2ccco2)Cn2c(=O)ccc(=O)n21)S(=O)(=O)c1ccc(C)cc1,18,-5,·,23,38,95*
Cc1ccc(C(=O)N2CCN(c3ccc(NC(=O)c4ccc5c(c4)OCCO5)cc3)CC2)cc1,57*,70,47,19,76*,27
CN(C)C(=O)NC1c2ccccc2-c2ccccc21,-18,-10,13,-1,0,1
C[C@H](NC(=O)c1[nH]cnc1C(=O)Nc1ccc(Cl)cc1)C(=O)OC(C)(C)C,13,2,2,-7,10,21
Cc1ccc(NC2CCCN(C(=O)c3cccc(-c4ncc[nH]4)c3)C2)cc1C (stereo not drawn),-12,15,7,-1,-4,-7
CNS(=O)(=O)c1cc(Cl)ccc1Sc1ccccc1C(=O)O,-24,12,-1,-6,-12,4
N#C/C(=C\c1ccc(O)c([N+](=O)[O-])c1)c1nc2ccccc2s1,50*,-2,-1,1,53*,-50
CCOC(=O)C1(CCOc2ccccc2)CCN(Cc2cccc(OCCO)c2)CC1,51*,36,17,-1,-1,7
COC(=O)[C@]1(C)N[C@H](c2ccc(-c3ccccc3)cc2)[C@@H]2C(=O)N(C)C(=O)[C@@H]21,15,-7,-6,1,-11,-2
O=C(NN=Cc1c(O)ccc2ccccc12)C1CC1,-12,77,49,2,-25,40
Cc1ccc(-c2c(C)sc(NC(=O)C3C4CCC(O4)C3C(=O)O)c2C(=O)OC(C)C)cc1 (stereo not drawn),-5,3,8,-1,-7,10
O=C(CNC(=O)c1ccc(Cl)cc1)NNc1c(F)c(F)cc(F)c1F,13,9,-9,5,-13,3
Cc1ccc(S(=O)(=O)N2CCN(C(=O)CCc3c[nH]c4ccccc34)CC2)c(C)c1,-7,29,7,-6,-2,16
COc1ccc(CC(=O)NCCc2ccc(OC)c(OC)c2)cc1,-11,9,-7,3,-13,52*
CCOc1ccc(NC(=S)NNc2ccnc3cc(Cl)ccc23)cc1,-6,53,26,6,19,2
Cc1ccc(N2CCN(Cc3ccccc3)CC2=O)c(C)c1,-3,10,-6,1,-3,-4
CC(C)(C)OC(=O)NCCCC[C@H](NC(=O)c1[nH]cnc1C(=O)Nc1ccccc1)C(=O)OC(C)(C)C,7,-2,3,-10,17,53*
Cc1c(C(=O)Nc2cccc([N+](=O)[O-])c2)csc1-c1ccccc1,-34,2,-51,-59,-26,-252
Cc1ccc(C(=O)Nc2ncc(Cc3ccccc3)s2)o1,-5,-60,-30,-9,66*,-132
Cc1cccc(N=Cc2ccccc2O)c1C,-7,1,·,3,38,3
N#C/C(=C/c1ccc(Sc2nc3ccccc3[nH]2)o1)c1cccc(Br)c1,68*,16,9,1,39,31
Cc1c(Cl)cccc1NC(=O)CC(Cc1ccccc1)C(=O)O (stereo not drawn),3,4,-7,44*,11,8
Cc1ccc(C(=O)NNC(=O)c2ccc(S(=O)(=O)N3CCCCC3)cc2)cc1,-10,12,-3,-1,7,5
COc1ccc(-c2cc(=O)oc3cc(OC(=O)C4CCCCC4)c(Cl)cc23)cc1,58*,20,-2,34,84*,16
COC(=O)C1CCN(c2cc(=O)n(C3CCCCC3)c(=O)[nH]2)CC1,·,10,11,2,95*,11
SMILES,TROY signal inh,Shn3 3UTR inh,TRPM1 prom inh,LMP1 NFkB inh,TWEAK-Fn14 inh,Peg3 promoter
O=C(CSc1nnc(-c2cccs2)n1C1CC1)NC1CCS(=O)(=O)C1 (stereo not drawn),-10,6,0,24,1,13
Cc1cccc(/C=C2\CCC(=C3SCCCS3)C2=O)c1,·,52,33,48*,75*,16
COC(=O)c1ccccc1NC(=O)CNc1ccc(F)c(S(=O)(=O)N2CCOCC2)c1,-13,7,0,2,11,13
CC1CN(S(=O)(=O)c2cc(C(=O)NC(C)c3cccnc3)ccc2Cl)CC(C)O1 (stereo not drawn),-3,8,11,-1,9,14
O=C(CNC(=O)COc1ccccc1)NCCN1CCOCC1,-4,-3,-2,-1,-4,5
Cc1cc[n+](-c2[nH]c(=O)sc2/C=N/N=C(\[O-])c2ccncc2)cc1,-8,-6,9,70*,-6,-1
Cn1c2c(c(=O)n(C)c1=O)C(C(F)(F)F)(C(F)(F)F)N=C(c1ccc(Cl)cc1)N2,57*,81*,72*,7,62*,48
CCCCC(=O)NC(c1ccc(C(C)C)cc1)c1ccc2cccnc2c1O (stereo not drawn),16,83,70*,50*,22,53*
CC(=O)NC(c1cc(Cl)c2ccccc2c1O)C(C)C (stereo not drawn),24,27,7,4,3,-5
COc1cccc(-c2csc3ncnc(Sc4nnnn4C)c23)c1,38,-12,71*,75*,75*,88*
COC(=O)c1cc(NC(=O)CN(c2ccccc2OC)S(=O)(=O)c2ccccc2)ccc1Cl,14,22,11,-2,53*,5
O=C(CCN1CCCCC1=O)NC1CCCN(Cc2ccc(Cl)cc2)C1 (stereo not drawn),-5,-22,9,4,13,-2
CCc1cccc(NC(=O)CSC2=NS(=O)(=O)c3ccccc32)c1,4,-26,55,-40,-10,68*
CCN(CC(=O)NCc1ccc(Cl)cc1)C(=O)CN1C(=O)NC(C)(c2ccccc2)C1=O (stereo not drawn),-25,2,6,-1,-4,8
O=C(NC1CCCCC1)C(c1cccs1)N(C(=O)Cc1c[nH]c2ccccc12)c1ccc(F)cc1 (stereo not drawn),24,7,18,-12,34,85*
Cc1ccc(S(N)(=O)=O)cc1NC(=O)C(c1ccccc1)c1ccccc1,-7,-17,5,6,-21,10
CN(C)CCNC(=O)/C(=C/c1ccc(-c2cccc([N+](=O)[O-])c2)o1)NC(=O)c1ccccc1,-6,-26,-1,10,-4,7
CN(C)CCCN(C(=O)c1ccc(Cl)s1)c1nc2cc3c(cc2s1)OCO3,-54,-29,83*,-3,-4,-28
CCN(CC)Cc1c(O)ccc2c1O/C(=C\C=C\c1ccccc1)C2=O,-9,95*,81*,-83,63*,82*
Cc1ccc(/C=C/C(=O)c2ccccc(=O)c2O)c(C)c1,73*,43,0,14,87*,-78
CC1CCCCC1NC(=O)COC(=O)CCC(=O)c1cccs1 (stereo not drawn),-8,-14,-20,2,5,3

# Assay outcomes: PubChem, several laboratories
